ChEMBL document CHEMBL3988442, “University of Dundee, Small-Polar-MMV Screening Library” (2021)
For some assays here: Results with a measured potency or affinity are listed apart.

Key:
Design in all cases: scale not given: direction of the effect not stated beside the values
[1] = biological target: Protein translocase subunit SecA (Escherichia coli (strain K12)) (UniProt P10408); assay: Assay to Identify E. coli SecA ATPase Inhibitors; assay type: functional; conditions: 30 µM
[2] = biological target: T1, Ubiquitin-activating enzyme e1, putative (Leishmania donovani (strain BPK282A1)) (UniProt E9BSI1); assay: Leishmania donovani Ubiquitin Activating Enzyme (LdE1); assay type: functional; conditions: 30 µM
T1 sequence (whole entry): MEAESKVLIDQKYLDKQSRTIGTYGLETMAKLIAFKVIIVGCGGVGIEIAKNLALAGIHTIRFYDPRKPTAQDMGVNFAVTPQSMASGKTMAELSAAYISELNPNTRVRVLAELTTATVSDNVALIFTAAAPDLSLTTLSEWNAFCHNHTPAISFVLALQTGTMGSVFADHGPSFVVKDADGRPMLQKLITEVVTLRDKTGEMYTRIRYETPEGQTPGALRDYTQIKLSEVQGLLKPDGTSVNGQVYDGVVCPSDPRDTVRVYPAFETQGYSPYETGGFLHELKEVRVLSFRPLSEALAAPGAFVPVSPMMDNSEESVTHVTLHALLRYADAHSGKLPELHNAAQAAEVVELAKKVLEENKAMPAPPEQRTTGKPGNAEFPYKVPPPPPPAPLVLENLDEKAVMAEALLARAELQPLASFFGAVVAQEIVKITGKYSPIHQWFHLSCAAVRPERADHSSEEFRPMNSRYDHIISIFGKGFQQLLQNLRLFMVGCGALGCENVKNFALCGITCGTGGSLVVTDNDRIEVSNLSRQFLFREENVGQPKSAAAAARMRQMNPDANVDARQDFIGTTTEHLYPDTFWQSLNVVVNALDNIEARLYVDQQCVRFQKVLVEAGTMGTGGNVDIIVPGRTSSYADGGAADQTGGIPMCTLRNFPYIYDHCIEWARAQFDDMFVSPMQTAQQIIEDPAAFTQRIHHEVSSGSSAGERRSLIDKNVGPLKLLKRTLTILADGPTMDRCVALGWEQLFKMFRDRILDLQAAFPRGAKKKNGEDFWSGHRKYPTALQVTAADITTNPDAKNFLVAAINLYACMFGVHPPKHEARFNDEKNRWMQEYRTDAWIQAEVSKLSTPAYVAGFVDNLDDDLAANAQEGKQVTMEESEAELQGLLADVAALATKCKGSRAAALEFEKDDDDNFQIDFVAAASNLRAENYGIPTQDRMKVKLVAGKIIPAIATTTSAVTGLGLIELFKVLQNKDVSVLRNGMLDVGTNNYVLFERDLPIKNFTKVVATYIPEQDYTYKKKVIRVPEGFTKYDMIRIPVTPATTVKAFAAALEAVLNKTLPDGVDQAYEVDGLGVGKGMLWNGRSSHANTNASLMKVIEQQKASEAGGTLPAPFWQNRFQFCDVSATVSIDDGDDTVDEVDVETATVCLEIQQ

[3] = biological target: Sialic acid-binding Ig-like lectin 9 (Homo sapiens) (UniProt Q9Y336); assay: Hs-Siglec9 ALPHAscreen SOP 20170721; conditions: 10 µM
Chain of Sialic acid-binding Ig-like lectin 9 (Homo sapiens) (Q9Y336 whole entry): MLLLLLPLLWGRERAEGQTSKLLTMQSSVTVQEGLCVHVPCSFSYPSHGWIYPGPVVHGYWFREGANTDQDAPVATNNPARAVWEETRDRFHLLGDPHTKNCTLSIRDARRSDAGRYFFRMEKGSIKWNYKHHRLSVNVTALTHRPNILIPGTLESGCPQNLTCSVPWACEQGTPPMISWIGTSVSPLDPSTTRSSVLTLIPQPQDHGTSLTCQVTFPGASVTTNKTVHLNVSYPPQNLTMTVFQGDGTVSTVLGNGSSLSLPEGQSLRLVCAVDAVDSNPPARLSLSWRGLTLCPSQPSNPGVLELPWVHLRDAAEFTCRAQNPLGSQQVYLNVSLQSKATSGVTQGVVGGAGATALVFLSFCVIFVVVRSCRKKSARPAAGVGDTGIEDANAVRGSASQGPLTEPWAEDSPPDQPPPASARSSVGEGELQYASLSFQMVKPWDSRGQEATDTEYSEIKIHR

[4] = system: Trypanosoma cruzi; assay: Trypanosoma cruzi phosphomannomutase and mannose-1-phosphate guanylyltransferase assay; assay type: functional; conditions: 10 µM
[5] = biological target: T2, Arginase-2, mitochondrial (Homo sapiens) (UniProt P78540); assay: in vitro enzyme assay to detect the production of urea directly proportional to the activity of Arginase II; assay type: functional; conditions: 33.3 µM; note: in the data most compounds retested in dose-response had high values
T2 sequence (whole entry): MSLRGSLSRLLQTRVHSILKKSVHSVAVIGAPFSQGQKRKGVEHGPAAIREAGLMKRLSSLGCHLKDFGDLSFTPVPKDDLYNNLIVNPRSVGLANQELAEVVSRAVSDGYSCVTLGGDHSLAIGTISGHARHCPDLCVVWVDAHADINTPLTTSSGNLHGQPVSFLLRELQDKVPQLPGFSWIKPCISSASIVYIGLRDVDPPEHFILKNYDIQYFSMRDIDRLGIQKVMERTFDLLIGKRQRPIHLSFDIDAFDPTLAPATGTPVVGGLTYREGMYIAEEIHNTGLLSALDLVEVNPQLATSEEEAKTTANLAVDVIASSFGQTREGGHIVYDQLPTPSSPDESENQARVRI

[6] = biological target: T3, Proteasome subunit beta (Trypanosoma cruzi) (UniProt O96673); assay: Trypanosoma cruzi proteasome chymotrypsin-like activity (TcProtChymo) assay.; note: in the data most compounds retested in dose-response had high values; assay type: functional; conditions: 9.37 µM
T3 sequence (whole entry): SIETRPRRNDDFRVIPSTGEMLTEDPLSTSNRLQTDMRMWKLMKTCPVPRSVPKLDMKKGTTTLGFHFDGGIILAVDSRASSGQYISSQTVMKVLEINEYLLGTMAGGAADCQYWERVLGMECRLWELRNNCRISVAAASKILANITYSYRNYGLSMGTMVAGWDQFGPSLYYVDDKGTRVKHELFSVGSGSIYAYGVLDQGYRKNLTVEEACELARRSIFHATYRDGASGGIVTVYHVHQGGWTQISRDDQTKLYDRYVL

[7] = species on record: Homo sapiens; assay: To identify inhibition of the IFN signalling (Jak-Stat) pathway via expression of an eGFP reporter gene under the control of an IFN-stimulated response element (ISRE) containing MxA promoter.; assay type: functional; conditions: 30 µM
[8] = biological target: T4, Tyrosyl-tRNA synthetase, putative (Trypanosoma cruzi (strain CL Brener)) (UniProt Q4DSP6); assay: Trypanosoma cruzi tyrosyl tRNA synthetase (TcYRS) _High Tyrosine SOP; assay type: functional; conditions: 30 µM; note: in the data most compounds retested in dose-response had high values
T4 sequence (whole entry): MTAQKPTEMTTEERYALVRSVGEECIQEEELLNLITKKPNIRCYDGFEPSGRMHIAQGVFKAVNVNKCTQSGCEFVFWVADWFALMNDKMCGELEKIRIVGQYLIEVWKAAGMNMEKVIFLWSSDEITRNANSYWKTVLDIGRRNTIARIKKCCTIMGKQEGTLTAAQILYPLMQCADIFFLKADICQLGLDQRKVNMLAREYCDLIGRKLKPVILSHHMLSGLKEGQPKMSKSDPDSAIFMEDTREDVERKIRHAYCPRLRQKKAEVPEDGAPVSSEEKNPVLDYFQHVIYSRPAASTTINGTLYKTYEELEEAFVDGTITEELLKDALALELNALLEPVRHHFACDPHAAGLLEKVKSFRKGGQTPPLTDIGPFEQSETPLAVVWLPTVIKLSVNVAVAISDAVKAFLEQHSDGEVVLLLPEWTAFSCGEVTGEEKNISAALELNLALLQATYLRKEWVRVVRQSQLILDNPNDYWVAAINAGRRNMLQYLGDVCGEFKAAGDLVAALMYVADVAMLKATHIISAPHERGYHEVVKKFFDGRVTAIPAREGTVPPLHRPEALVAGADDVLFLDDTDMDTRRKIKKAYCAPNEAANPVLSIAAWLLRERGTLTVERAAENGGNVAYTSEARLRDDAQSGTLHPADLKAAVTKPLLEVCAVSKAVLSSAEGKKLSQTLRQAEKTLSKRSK

[9] = biological target: T4, Tyrosyl-tRNA synthetase, putative (Trypanosoma cruzi (strain CL Brener)); assay: Trypanosoma cruzi tyrosyl tRNA synthetase (TcYRS) SOP; assay type: functional; conditions: 30 µM
[10] = biological target: Chromo domain-containing protein 1 (Saccharomyces cerevisiae (strain ATCC 204508 / S288c) (Baker's yeast)) (UniProt P32657); assay: ScCHD-1 Enzyme Inhibition Assay; assay type: functional; conditions: 30 µM; note: in the data most compounds retested in dose-response had high values
Chain of Chromo domain-containing protein 1 (Saccharomyces cerevisiae (strain ATCC 204508 / S288c) (Baker's yeast)) (P32657 whole entry, the tested form may be a part): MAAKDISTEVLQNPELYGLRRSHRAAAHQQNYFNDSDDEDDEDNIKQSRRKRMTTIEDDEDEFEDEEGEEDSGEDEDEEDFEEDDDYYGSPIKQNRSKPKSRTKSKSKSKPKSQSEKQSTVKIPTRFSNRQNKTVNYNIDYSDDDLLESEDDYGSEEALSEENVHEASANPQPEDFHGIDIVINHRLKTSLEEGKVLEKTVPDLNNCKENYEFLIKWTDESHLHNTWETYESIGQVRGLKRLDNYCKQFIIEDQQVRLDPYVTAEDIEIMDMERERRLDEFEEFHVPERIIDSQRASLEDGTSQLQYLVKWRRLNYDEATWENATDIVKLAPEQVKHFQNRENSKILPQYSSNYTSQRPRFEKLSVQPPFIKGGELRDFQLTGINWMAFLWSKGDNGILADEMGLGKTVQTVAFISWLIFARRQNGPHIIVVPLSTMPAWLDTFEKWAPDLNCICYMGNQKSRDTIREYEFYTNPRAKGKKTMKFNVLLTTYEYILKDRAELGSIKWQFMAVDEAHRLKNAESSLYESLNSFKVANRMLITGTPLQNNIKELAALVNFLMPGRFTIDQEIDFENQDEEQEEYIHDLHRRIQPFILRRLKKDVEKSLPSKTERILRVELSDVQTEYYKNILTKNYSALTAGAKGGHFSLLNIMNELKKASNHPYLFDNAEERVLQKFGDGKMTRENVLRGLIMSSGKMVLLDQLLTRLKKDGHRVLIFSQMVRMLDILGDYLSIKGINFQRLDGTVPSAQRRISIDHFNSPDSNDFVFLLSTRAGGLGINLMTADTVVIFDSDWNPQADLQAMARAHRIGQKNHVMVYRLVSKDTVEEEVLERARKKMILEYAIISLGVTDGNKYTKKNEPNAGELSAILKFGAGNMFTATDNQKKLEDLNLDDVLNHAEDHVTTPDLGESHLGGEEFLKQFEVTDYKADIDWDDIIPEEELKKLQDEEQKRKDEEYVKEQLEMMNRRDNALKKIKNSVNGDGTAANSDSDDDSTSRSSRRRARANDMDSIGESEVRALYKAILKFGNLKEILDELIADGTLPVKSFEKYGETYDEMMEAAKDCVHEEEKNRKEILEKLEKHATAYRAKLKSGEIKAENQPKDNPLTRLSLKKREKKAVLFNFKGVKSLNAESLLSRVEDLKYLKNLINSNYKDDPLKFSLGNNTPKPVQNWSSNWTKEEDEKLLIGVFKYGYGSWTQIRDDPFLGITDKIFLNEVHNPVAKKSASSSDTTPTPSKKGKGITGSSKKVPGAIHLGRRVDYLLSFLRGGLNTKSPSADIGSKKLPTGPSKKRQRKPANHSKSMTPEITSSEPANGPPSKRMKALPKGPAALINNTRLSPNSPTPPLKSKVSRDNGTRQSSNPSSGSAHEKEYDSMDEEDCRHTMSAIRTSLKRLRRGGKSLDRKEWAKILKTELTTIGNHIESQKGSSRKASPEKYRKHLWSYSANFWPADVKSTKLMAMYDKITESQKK

Chain of Protein translocase subunit SecA (Escherichia coli (strain K12)) (P10408 whole entry): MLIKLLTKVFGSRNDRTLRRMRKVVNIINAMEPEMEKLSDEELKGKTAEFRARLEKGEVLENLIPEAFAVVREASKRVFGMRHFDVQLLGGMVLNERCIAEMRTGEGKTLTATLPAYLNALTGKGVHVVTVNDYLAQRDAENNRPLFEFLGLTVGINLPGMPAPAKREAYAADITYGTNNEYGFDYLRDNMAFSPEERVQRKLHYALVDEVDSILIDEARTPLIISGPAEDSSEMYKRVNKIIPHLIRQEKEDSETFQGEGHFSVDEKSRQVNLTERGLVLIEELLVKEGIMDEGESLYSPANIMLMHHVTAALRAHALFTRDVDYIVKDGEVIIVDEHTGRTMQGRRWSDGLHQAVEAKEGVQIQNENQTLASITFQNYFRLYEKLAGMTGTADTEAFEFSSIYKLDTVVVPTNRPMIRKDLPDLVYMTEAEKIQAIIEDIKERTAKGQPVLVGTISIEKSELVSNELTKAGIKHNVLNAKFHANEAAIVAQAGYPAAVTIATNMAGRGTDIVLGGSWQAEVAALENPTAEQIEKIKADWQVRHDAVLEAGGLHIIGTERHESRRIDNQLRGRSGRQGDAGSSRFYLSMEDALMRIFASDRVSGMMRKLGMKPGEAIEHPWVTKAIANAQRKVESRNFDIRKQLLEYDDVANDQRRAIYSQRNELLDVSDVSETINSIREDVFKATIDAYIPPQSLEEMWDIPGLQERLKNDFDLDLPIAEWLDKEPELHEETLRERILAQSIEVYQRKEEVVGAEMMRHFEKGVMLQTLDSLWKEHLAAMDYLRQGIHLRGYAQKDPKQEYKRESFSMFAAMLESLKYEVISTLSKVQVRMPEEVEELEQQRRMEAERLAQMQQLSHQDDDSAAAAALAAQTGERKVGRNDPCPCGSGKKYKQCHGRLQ

Structure (SMILES)	Percent Effect [1] [%]	Percent Effect [2] [%]	Percent Effect [3] [%]	Percent Effect [4] [%]	Percent Effect [5] [%]	Percent Effect [6] [%]	Percent Effect [7] [%]	Percent Effect [8] [%]	Percent Effect [9] [%]	Percent Effect [10] [%]
c1csc(CN2CCOCC3(CCN(C4CCOCC4)C3)C2)n1 (stereo not given)	-5.6	6.49	-3.43	-4.77	-5.67	16.9	-1.84	2.63	-2.56	-0.251
COc1ccc(C2CC(=O)Nc3c2cnn3C2CCCC2)cc1 (stereo not given)	-8.84	-2.7	-0.717	2.62	2.45	5.31	8.51	6.92	4.88	-1.74
CO[C@@H]1CC[C@@H](N(C)C(=O)COc2ccc(F)cc2)[C@H]1O	-0.0302	9.33	5.58	-6.31	5.31	10.8	9.43	1.06	7.5	-24
CSc1ccccc1C(C(=O)O)N1CCN(Cc2ccccn2)CC1 (stereo not given)	-6	13.5	6.14	9.21	60.5	10.8	14.2	6.92	19.5	0.128
CCOc1ncccc1CNC(=O)Nc1ccc(N(C)C)nc1	-5.71	2.6	-6.42	-9.89	-2.66	15.3	13.9	0.98	4.71	-9.6
CCO[C@H]1CO[C@@]2(CCCN(S(=O)(=O)c3ccccc3)C2)C1	-1.1	24.7	-3.22	-3.02	11.3	17.7	10.2	2.63	0	6.62
CS(=O)(=O)c1cccc(C(N)c2ccc(F)c(F)c2)c1 (stereo not given)	-6.37	5.33	1.99	-2.81	-2.66	4.16	23.5	7.89	15.4	-9.26
Cn1cc(CN2CCOCC3(C2)CN(c2ccccc2)C(=O)CO3)cn1 (stereo not given)	-5.71	9.09	-4.81	-1.85	0	5.03	-7.25	6.84	10.3	-1.15
O=C(c1ccc(C(F)(F)F)nc1)N1CCCC(n2cncn2)C1 (stereo not given)	1.26	-5.13	-2.26	5.92	5.33	3.33	-13.8	-3.35	1.21	-3.39
CC(Cn1cccn1)NC(=O)NCc1cccs1 (stereo not given)	-2.75	-66.7	2.38	-4.82	0.887	13	10.9	3.68	7.69	-11.3
Cc1ccc(CC(=O)N2CCc3nnc(N(C)C)cc3C2)cn1	0.88	20.5	-4.67	-0.469	2.05	13.6	16.2	6.22	10.8	-4.95
